Data from PMC5540273 (PLoS ONE, 2017).

Assays:
Conditions in all cases: concentration: 1 μM,replicates: in singlicate; n = 1
CSNK1G1 = system: CSNK1G1
CSNK1G2 = system: CSNK1G2
CSNK1G3 = system: CSNK1G3
CSNK2A1 = system: CSNK2A1
CSNK2A2 = system: CSNK2A2
CTK = system: T1, CTK
T1 construct: gene MATK

DAPK1 = system: DAPK1
DAPK2 = system: DAPK2
DAPK3 = system: DAPK3
DCAMKL1 = system: T2, DCAMKL1
T2 construct: gene DCLK1

DCAMKL2 = system: T3, DCAMKL2
T3 construct: gene DCLK2

DCAMKL3 = system: T4, DCAMKL3
T4 construct: gene DCLK3

DDR1 = system: DDR1
DDR2 = system: DDR2
DLK = system: T5, DLK
T5 construct: gene MAP3K12

DMPK2 = system: T6, DMPK2
T6 construct: gene CDC42BPG

DMPK = system: DMPK
DRAK1 = system: T7, DRAK1
T7 construct: gene STK17A

DRAK2 = system: T8, DRAK2
T8 construct: gene STK17B

DYRK1A = system: DYRK1A
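Also: KINOMEscan kinase panel screen.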

| Compound | %Inh (CSNK1G1) [%] | %Inh (CSNK1G2) [%] | %Inh (CSNK1G3) [%] | %Inh (CSNK2A1) [%] | %Inh (CSNK2A2) [%] | %Inh (CTK) [%] | %Inh (DAPK1) [%] | %Inh (DAPK2) [%] | %Inh (DAPK3) [%] | %Inh (DCAMKL1) [%] | %Inh (DCAMKL2) [%] | %Inh (DCAMKL3) [%] | %Inh (DDR1) [%] | %Inh (DDR2) [%] | %Inh (DLK) [%] | %Inh (DMPK2) [%] | %Inh (DMPK) [%] | %Inh (DRAK1) [%] | %Inh (DRAK2) [%] | %Inh (DYRK1A) [%] |
| --- | --- | --- | --- | --- | --- | --- | --- | --- | --- | --- | --- | --- | --- | --- | --- | --- | --- | --- | --- | --- |
| COc1cccc(C2=C(Nc3cccc(Cl)c3)C(=O)NC2=O)c1 [SB-341556] | 0 | 0 | 19 | 11 | 4 | 0 | 3 | 0 | 7 | 0 | 0 | 31 | 16 | 0 | 0 | 0 | 6 | 0 | 0 | 55 |
| CNC(=O)c1ccccc1Nc1nc(Nc2cccc(CS(C)(=O)=O)c2)ncc1C.O=CO [GSK1520489] | 27 | 61 | 26 | 92.3 | 98.6 | 38 | 89 | 57 | 81 | 37 | 15 | 0 | 99.9 | 95.9 | 96.6 | 0 | 0 | 91.6 | 5 | 95.6 |
| CSc1nccc(-c2c(-c3ccc(F)cc3)ncn2CCCN2CCOCC2)n1.Cl [SB-217146] | 0 | 0 | 0 | 0 | 15 | 40 | 16 | 0 | 0 | 37 | 0 | 0 | 0 | 33 | 0 | 0 | 0 | 0 | 0 | 0 |
| NC(=O)c1ccc(-c2cc3ncnc(SCC(=O)O)c3s2)cc1 | 0 | 17 | 4 | 74 | 78 | 0 | 0 | 0 | 5 | 20 | 9 | 17 | 0 | 9 | 0 | 24 | 0 | 98.3 | 100 | 94.8 |
| CC(C(=O)NC1CCN(c2ccnc(Nc3ccc(F)cc3)n2)C1)c1ccc(Cl)cc1 (centres unmarked) [GSK1379713] | 0 | 0 | 18 | 1 | 0 | 0 | 0 | 0 | 0 | 0 | 12 | 9 | 14 | 11 | 19 | 0 | 0 | 6 | 0 | 10 |
| CC(C)S(=O)(=O)N1CCN(Cc2ccc3c(c2)nc(NC(=O)c2ccsc2)n3C[C@H](O)c2ccccc2)CC1 [GW635815] | 16 | 5 | 20 | 6 | 37 | 0 | 0 | 0 | 31 | 0 | 0 | 9 | 46 | 19 | 69 | 0 | 0 | 72 | 11 | 48 |
| Cc1ccc(C(=O)Nc2ccc(Oc3ccc4nc(NC(=O)C5CC5)cn4c3)c(F)c2)c(=O)n1-c1ccccc1 | 2 | 0 | 0 | 0 | 0 | 0 | 0 | 0 | 2 | 2 | 0 | 0 | 98.2 | 100 | 35 | 0 | 0 | 0 | 1 | 0 |
| CN(c1ccccc1CNc1nc(Nc2ccc3c(c2)CC(=O)N3)ncc1C(F)(F)F)S(C)(=O)=O | 0 | 0 | 13 | 70 | 92.7 | 0 | 4 | 24 | 28 | 21 | 0 | 94.8 | 12 | 0 | 19 | 0 | 25 | 96.5 | 98.4 | 28 |
| Cn1cc(-c2cccc3c(N)c(C(N)=O)nnc23)cn1 | 13 | 7 | 10 | 26 | 33 | 32 | 3 | 16 | 5 | 7 | 13 | 23 | 0 | 0 | 27 | 7 | 0 | 79 | 12 | 56 |
| Cn1ccc2ncnc(Oc3ccc(NC(=O)Nc4cc(C(C)(C)C)on4)c(Cl)c3)c21 | 17 | 15 | 0 | 21 | 30 | 48 | 0 | 0 | 0 | 25 | 15 | 0 | 100 | 99.4 | 0 | 6 | 0 | 11 | 35 | 26 |
| Cn1ccc2ncnc(Oc3ccc(NC(=O)Nc4cnn(C(C)(C)C)c4)c(Cl)c3)c21 | 0 | 32 | 0 | 0 | 38 | 20 | 8 | 0 | 0 | 10 | 5 | 2 | 100 | 100 | 0 | 0 | 15 | 0 | 3 | 11 |
| C[C@@H]1CNc2c(sc3ccc4nc(-c5ccc(O)cc5)ccc4c23)C(=O)N1 | 29 | 38 | 32 | 48 | 43 | 43 | 35 | 34 | 26 | 37 | 0 | 54 | 0 | 16 | 0 | 0 | 0 | 100 | 100 | 98.9 |
| FC(F)(F)c1cc(Br)cc(Nc2nccc(-c3cnn4ncccc34)n2)c1 [GW810578] | 13 | 31 | 0 | 0 | 32 | 0 | 2 | 1 | 18 | 19 | 15 | 16 | 0 | 16 | 0 | 20 | 15 | 8 | 36 | 99.6 |
| O=C(Nc1ccc(Oc2ccc3nc(NC(=O)C4CC4)cn3n2)c(F)c1)c1cccn(-c2ccccc2)c1=O | 0 | 0 | 30 | 0 | 0 | 0 | 0 | 0 | 14 | 4 | 13 | 29 | 99.1 | 100 | 13 | 0 | 0 | 0 | 0 | 0 |
| C[C@@H](Oc1cc(-n2cnc3ccc(-c4ccncc4)cc32)sc1C(N)=O)c1ccccc1Cl [GSK483724] | 9 | 14 | 29 | 52 | 89 | 0 | 0 | 0 | 19 | 88 | 18 | 0 | 37 | 8 | 17 | 2 | 47 | 81 | 0 | 82 |
| CCn1c(-c2nonc2N)nc2cncc(Br)c21 [SB-738004] | 5 | 0 | 7 | 0 | 21 | 0 | 39 | 55 | 46 | 18 | 2 | 7 | 0 | 39 | 43 | 10 | 0 | 5 | 0 | 98 |
